This is part of a sample that, as a whole, favours compounds with a hit. Of some 83,000 tested, about 20% had one in any assay.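 Cells were grown in 96-well plates and exposed to the test compound at a single concentration for 48 hours; results are reported as percent growth, with values below 10 considered active.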 Values without a mark were called inactive. Activity calls are given as the source filed them.
How the values were obtained:
Test in all cases: NCI-60 one-dose screen, 48 h (100 = growth as untreated, 0 = no growth, -100 = all killed)
[1] = tested on: K-562 leukemia; details: 10 µM unless noted
[2] = tested on: MALME-3M melanoma; details: 10 µM unless noted
[3] = tested on: MDA-MB-231 breast; details: 10 µM unless noted
[4] = tested on: RXF 393 renal; details: 10 µM unless noted
[5] = tested on: SF-268 CNS; details: 10 µM unless noted
[6] = tested on: SF-295 CNS; details: 10 µM unless noted
[7] = tested on: SF-539 CNS; details: 10 µM unless noted
[8] = tested on: UACC-257 melanoma; details: 10 µM unless noted
[9] = tested on: M14 melanoma; details: 10 µM unless noted
[10] = tested on: HCT-15 colon; details: 10 µM unless noted
[11] = tested on: HT29 colon; details: 10 µM unless noted
[12] = tested on: SNB-75 CNS; details: 10 µM unless noted
[13] = tested on: SNB-19 CNS; details: 10 µM unless noted
[14] = tested on: U251 CNS; details: 10 µM unless noted
[15] = tested on: PC-3 prostate; details: 10 µM unless noted
[16] = tested on: SK-MEL-5 melanoma; details: 10 µM unless noted
[17] = tested on: UACC-62 melanoma; details: 10 µM unless noted
[18] = tested on: LOX IMVI melanoma; details: 10 µM unless noted
[19] = tested on: SK-MEL-28 melanoma; details: 10 µM
[20] = tested on: SK-MEL-2 melanoma; details: 10 µM unless noted

Row | Structure (SMILES) | growth [1] | growth [2] | growth [3] | growth [4] | growth [5] | growth [6] | growth [7] | growth [8] | growth [9] | growth [10] | growth [11] | growth [12] | growth [13] | growth [14] | growth [15] | growth [16] | growth [17] | growth [18] | growth [19] | growth [20]
1 | Cc1cccc2c(=O)c3c(sc12)c(NCCN)nc1ccccc13 | -45.2% (active) | -74.2% (active) | -75.6% (active) | 34.1% | 6.22% (active) | -75.3% (active) | -85.7% (active) | -17.6% (active) | -75.7% (active) | -79.9% (active) | -54.9% (active) | 15.2% | -2.48% (active) | -77.2% (active) | -42.9% (active) | -22.9% (active) | -86.6% (active) | -92.9% (active) | -86.1% (active) | -34.9% (active)
2 | COc1c(B(O)O)cccc1-c1nc2ccc3n[nH]c(F)c3c2c2c1CCCC2 | 92.9% | 119% | 28.9% | 24.1% | 50.5% | 80% | 25.1% | 121% | 104% | 85.3% | 105% | -10.9% (active) | 78.8% | 71.4% | 74% | 88.7% | 77.7% | 54.7% | 116% | 110%
3 | Cc1ccc(N=NC2C(=O)N(c3ccc(Cl)cc3)N(c3ccc(Cl)cc3)C2=O)cc1 | 94.1% | 98% | 91.7% | 113% | 100% | 93.9% | 100% | 86.8% | 102% | 98.3% | 104% | 84.1% | 91.1% | 99% | 93.4% | 91.6% | 92.4% | 96.6% | 99.1% | 105%
4 | CC(=O)c1ccc2oc(=O)n(Cc3ccc(C#N)cc3)c(=O)c2c1 | 117% | 96.9% | 107% | 114% | 99.1% | 99.1% | 96.8% | 108% | 108% | 98.9% | 112% | 87.3% | 104% | 105% | 97.5% | 105% | 97.9% | 97.8% | 104% | 101%
5 | Cc1cc(Br)c(N)c(Br)c1 | 90% | 104% | 103% | 106% | 106% | 95.9% | 95.5% | 77.5% | 89.3% | 96.1% | 106% | 84.3% | 103% | 96.4% | 93% | 102% | 98.6% | 93.6% | 101% | 110%
6 | Cc1[nH]c2ccccc2c(=O)c1CC=C(Cl)Cl | -34.6% (active) | 82.4% | 34.1% | 63.9% | 39.6% | -86.8% (active) | 58% | 99.5% | 72.7% | 3.43% (active) | -59.8% (active) | 63.1% | 56.7% | 18.9% | 43.6% | 72.2% | 63.9% | 3.09% (active) | 74.8% | 46.2%
7 | CCOC(=O)c1cc2c(n1Cc1ccccc1OC)-c1oncc1CCC2 | 10.5% | 20.7% | 53% | 5.36% (active) | 57.6% | 17% | 3.92% (active) | 50.4% | 35% | 30.9% | 10.1% | -2.26% (active) | 59.6% | 36.7% | 30.8% | 6.57% (active) | 26.5% | 45.5% | 44.8% | 27.5%
8 | COC(=O)c1c2c(c(C)[n+]([O-])c1C)C(=O)C(NCc1ccc(Br)cc1)=CC2=O | 32% | -70.1% (active) | 4.21% (active) | 41.4% | 16.2% | 19.3% | 8.36% (active) | -52.3% (active) | 4.19% (active) | 7.94% (active) | 9.96% (active) | 84.5% | 19% | 9.45% (active) | 27.6% | -93.1% (active) | -16.2% (active) | 16.9% | 65.3% | 47.1%
